Hits are enriched below; roughly 4.1% of the tested compounds scored in any of these assays.
ssDAF-12 act: activates DAF-12 receptor from parasite S. stercoralis; activation, % at 6.8 µM; AID 652126; actives 1% (n = 370,000); HEK293 ssDAF-12/GRIP1 lit1-tk-luc reporter, luminescence; % of 3 µM dafachronic acid response;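 active means activation above the mean over all tested compounds plus 3 SD, cut at about 0.9% in these data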
hcDAF-12 act: activators of H. contortus DAF-12 nuclear receptor; activation, % at 6.8 µM; actives 1.4% (n = 370,000); AID 652067; HEK293 hcDAF-12 lit1-tk-luc reporter, luminescence; 0% DMSO, 100% Δ7-dafachronic acid;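 active means activation above the mean of all tested compounds plus 3 SD, cut at about 5.5% in these data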
hgDAF12 agonist: activates the H. glycines DAF-12 receptor ligand-binding domain | HEK293 GAL4-hgDAF12 UAS-luciferase reporter, agonist luminescence; normalized to butyrate control | activation, % at 6.8 µM | actives 1.8% (n = 370,000);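 active means activation above a cutoff set at the mean of all screened compounds plus 3 SD, cut at about 10% in these data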
DAX1 inh-1: inhibits human nuclear receptor DAX1; P51843; HEK293 Gal4-DAX1 luciferase reporter, luminescence; inhibition, % at 6.75 µM; actives 0.99% (n = 340,000);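 active means inhibition above the mean over all tested compounds plus 3 SD, cut at about 4.2% in these data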;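 further: inhibition shows as a rise in luminescence from relieved DAX1 repression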
Target sequence (P51843 207-470 limits assumed): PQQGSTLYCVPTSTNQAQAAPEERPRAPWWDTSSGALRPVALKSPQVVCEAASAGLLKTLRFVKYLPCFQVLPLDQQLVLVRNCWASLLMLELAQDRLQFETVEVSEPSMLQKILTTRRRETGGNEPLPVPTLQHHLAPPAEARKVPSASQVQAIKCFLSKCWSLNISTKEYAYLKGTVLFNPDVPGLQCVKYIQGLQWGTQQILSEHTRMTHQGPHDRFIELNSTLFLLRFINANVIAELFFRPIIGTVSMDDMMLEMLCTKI
DAX1 inh-2: DAX1 (NR0B1) inhibition, primary screen. HEK293T StAR-luciferase reporter, SF-1/DAX-1 repression relief. inhibition, % at 6.8 µM. actives 1.1% (n = 370,000);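 active means inhibition above the mean over all tested compounds plus 3 SD, cut at about 3.6% in these data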;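 further: higher inhibition means more luminescence from relief of DAX-1 repression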
Each line names hits and unclear results; the compound was inactive in the other large screens.

COc1ccc(CNC(=O)O[C@H]2CC[C@@]34CCCN3C(=O)CCC[C@H]4C2)cc1	none (no result: DAX1 inh-1, DAX1 inh-2)
Cc1ccc(S(=O)(=O)c2nc(-c3ccccc3)oc2NCCCN2CCOCC2)cc1	hgDAF12 agonist 11.4
O[C@H](COc1cccc(Cl)c1)CN1CCC(C(O)(c2ccccc2)c2ccccc2)CC1	none (no result: DAX1 inh-1)
Clc1ccsc1-c1csc(-c2cccnc2)n1	none
Nc1ncnc(NCc2ccccc2)c1[N+](=O)[O-]	none
Cc1cc(C)n2cc(CSc3nc4ccccc4s3)nc2n1	hcDAF-12 act 5.7
CCN(Cc1cc(=O)[nH]c2ccccc12)C(=O)c1ccc(C)cc1	ssDAF-12 act 1.8
Cn1cc(Br)c(C(=O)NNC(=O)Nc2ccccc2C(F)(F)F)n1	DAX1 inh-1 4.2
O=C(O)c1ccccc1C(=O)c1ccc(N2CCOCC2)c([N+](=O)[O-])c1	ssDAF-12 act 1.1
CCN(Cc1ccccc1)S(=O)(=O)c1cn(C)cn1	hgDAF12 agonist 13
CN(Cc1ccccc1)C(=O)c1ccccc1-c1ccccc1	none
C/C(=N\O)c1ccc2c3c([nH]c2c1)CCCC3	hgDAF12 agonist 11.3
Cc1ccc(OCC(O)CN2CCC(Cc3ccccc3)CC2)c(C)c1 (stereo not drawn)	none
O=[N+]([O-])c1cnn(-c2nc(-c3cccs3)cc(C(F)(F)F)n2)c1	DAX1 inh-1 4.7
COC(=O)[C@]12C[C@H](CC(=O)NCc3cccc4ccccc34)C(=O)N(Cc3ccccc3)C1=C[C@H](C(C)(C)C)O[C@@H]2C	none (no result: DAX1 inh-1)
Cc1ccc(OCCNC(=O)c2ccc(COc3ccccc3)o2)cc1	none
O=C(O)c1ccccc1N/N=C/c1cc(Br)cc(Br)c1O	DAX1 inh-1 5.6
Cc1cc(C)c(C)c(S(=O)(=O)N2CCN(C)CC2)c1C	DAX1 inh-1 8.9
CCOc1cc2c(cc1/C=C/C(=O)O)OC(C)C2 (stereo not drawn)	DAX1 inh-1 4.7
C(=N\Nc1ncnc2nc[nH]c12)/c1cccs1	DAX1 inh-1 5.7
CC(C)Nc1cc(C(C)(C)C)nc2c(-c3ccccc3)cnn12	DAX1 inh-1 6.0
COc1cccc(/C=C/C(=O)OCC(=O)c2ccccc2)c1OC	hcDAF-12 act 6.1, hgDAF12 agonist 13
Cc1ccccc1/C=N/Nc1ncnc2nc[nH]c12	none
N/C(=N\OC(=O)c1ccc2c(c1)OCO2)c1ccc(Cl)cc1	none
O=C(CCN1C(=O)S/C(=C\c2ccccc2)C1=O)N1CCCCC1	none
Cc1ccc(NC(=O)COC(=O)Cc2ccsc2)c(C)c1	none
CC(C)C[C@@H]1COc2cc(Br)ccc2S(=O)(=O)N1Cc1cn(Cc2ccc(Br)cc2)nn1	none (no result: DAX1 inh-1)
Cc1cccc2sc(N(CCCN(C)C)C(=O)c3ccc(Cl)s3)nc12	ssDAF-12 act 0.9
CN(C(=O)c1cc(-c2ccc3c(c2)OCO3)on1)c1ccccc1	hgDAF12 agonist 11.1
CC(C)(C)c1ccc(S(=O)(=O)N2CCC(C(=O)NCCC3=CCCCC3)CC2)cc1	none (no result: DAX1 inh-1)
O=C(Cc1ccccc1)Nc1ccc(CN2CCOCC2)cc1	none
CC(C)Oc1ccc2c(=O)c(-c3ccccc3)coc2c1	hgDAF12 agonist 14, DAX1 inh-2 8.3
Cc1nnc(SCC(=O)Nc2cc(S(=O)(=O)N3CCOCC3)ccc2C)s1	none
CC(=O)OCC(=O)c1c[nH]c2ccccc12	ssDAF-12 act 1.1
COC(=O)C1(C(=O)OC)c2ccccc2CN(S(=O)(=O)c2ccc(C)cc2)C1CC(C)=O (stereo not drawn)	none (no result: DAX1 inh-1)
NS(=O)(=O)c1ccc(CNC(=O)/C=C/c2ccccc2[N+](=O)[O-])cc1	DAX1 inh-1 4.4
O=C(C1CCCN1S(=O)(=O)c1cccc2nsnc12)N1CCN(c2ccccc2)CC1 (stereo not drawn)	none (no result: ssDAF-12 act, hcDAF-12 act, hgDAF12 agonist, DAX1 inh-2)
Cc1ccc(N/N=C(\C#N)C(=N)N2CCOCC2)cc1	hgDAF12 agonist 13.0, DAX1 inh-1 5.2
CCOc1ccc(NCc2nnc(SCC(=O)Nc3nc(-c4ccccc4)cs3)n2-c2ccccc2)cc1	none
COc1ccc(-n2ncc3c(NCc4cccnc4)ncnc32)cc1	hgDAF12 agonist 11
O=C(COC(=O)c1cc[n+]([O-])cc1)Nc1ccc(SC(F)F)cc1	ssDAF-12 act 1.2
O=C(NCc1n[nH]c(=S)n1-c1ccc(Cl)c(Cl)c1)c1ccc(S(=O)(=O)N2CCCCC2)cc1	none
Nc1nc(-c2ccccc2)c(N=Nc2ccc(Cl)cc2)s1	ssDAF-12 act 1.2
O=Cc1c(NC2CCCCC2)c2ccccc2[nH]c1=O	none
CC(=O)N1CCN(C(=O)c2cc3c(s2)CCC(C)C3)CC1 (stereo not drawn)	ssDAF-12 act 1.0, DAX1 inh-2 3.9
OCCN1CCN(c2cc(C(F)(F)F)nc3c(F)cccc23)CC1	none
CN1CCCCC(NC(=O)c2ccccc2)C1=O (stereo not drawn)	none (no result: DAX1 inh-1)
CCOC(=O)C1CCN(C(=O)c2ccccc2CCc2ccccc2)CC1	none
CCCC1CCC2(CCCN2CCOC(=S)NCc2cccc(C)c2)CC1 (stereo not drawn)	none (no result: DAX1 inh-1, DAX1 inh-2)
CN(Cc1ccco1)C(=O)c1ccc(S(=O)(=O)N2CCCCCC2)cc1	none
O=c1sc(Nc2ccccc2)nc2ccsc12	hcDAF-12 act 6.2
Nn1c(SCc2cccc3ccccc23)nnc1-c1n[nH]c2c1CCC2	none (no result: DAX1 inh-1)
CCOc1ncccc1C(=O)NCc1ccccc1F	none
CCc1nonc1NC(=O)c1oc2ccc(F)cc2c1C	none
Cc1ccc(NC(=O)c2sc3nc(N4CCOCC4)c4c(c3c2N)CCCC4)cc1	none
O=C(Nc1ccc(N2CCN(c3ccccc3)CC2)c(F)c1)C1CC1	hcDAF-12 act 5.8
Cc1cc[n+]2cc(-c3cccc([N+](=O)[O-])c3)c(-c3cccc([N+](=O)[O-])c3)cc2c1	none
CC(=O)N1CCc2c1cccc2S(=O)(=O)NC(CC(C)C)C(=O)Nc1ccc(F)cc1Cl (stereo not drawn)	none (no result: DAX1 inh-1)
CCOC(=O)c1ccc(NC(=O)c2cc3ccccc3o2)cc1	none
CCC(=O)N1CCc2cc(Br)c(S(=O)(=O)NCc3ccccc3OC)cc21	none (no result: DAX1 inh-1)
Cc1cc([N+](=O)[O-])nn1CCCC(=O)NC1CCCCC1	DAX1 inh-1 8.3
Cc1ccc(OCC(=O)c2cc(C)n(C3CC3)c2C)c([N+](=O)[O-])n1	none
Cc1cccc2c1cnn2C(=O)Nc1ccccc1Cl	hcDAF-12 act 5.8
C[C@]12C(=O)N(c3ccc(Br)cc3)C(=O)N1[C@H]1c3ccccc3OC[C@@H]1[C@H]2c1ccccc1	hcDAF-12 act 5.8
O=C(Nc1ccc(F)cc1)Nc1ccccc1F	hgDAF12 agonist 11.1
CCOc1ccc(NC(=O)c2cccc(NC(=O)c3ccccc3)c2)cc1	none
O=C(N/N=C1\CCCCc2ccccc21)c1ccccn1	hgDAF12 agonist 12.3
CCC(=O)Nc1ccc(Br)cn1	none
Cc1ccc(S(=O)(=O)N(C)[C@H]2C[C@H]3c4[nH]c5cccc(-c6ccccc6)c5c4CCN3C(=O)[C@H]2[C@H](C)O)cc1	none (no result: DAX1 inh-1)

Source: PubChem (The Scripps Research Institute Molecular Screening Center)
